An excerpt weighted towards active compounds, which were near 1.6% of everything screened.
KCNQ2 enhance = KCNQ2 (rat) channel potentiation | O88943 | 0.54% of 310,000 active | CHO-K1 KCNQ2, FluxOR thallium flux fluorescence; hits give high values | AID 2239 | B-score at 10 µM;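 active = fluorescence ratio B-score at least 3 SD of library B-scores, with initial fluorescence B-score within 3 of them, cut at about 5.3 in these data; same plate scores as AID 2156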;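 also: B-score of peak minus minimum over baseline fluorescence ratio after K+ and Tl+ stimulus; positive B-score means potentiation of KCNQ2 with more thallium influx and brighter signal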
KCNQ2 block = inhibitors of rat KCNQ2 potassium channel; O88943; CHO-K1 KCNQ2, FluxOR thallium flux, 20 min; hits give low values; B-score at 10 µM; 1.1% of 310,000 active; AID 2156;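 active = fluorescence ratio B-score at most minus 3 library SDs, with starting brightness B-score within 2 library SDs, cut at about -5.5 in these data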
Kir21 conf inh = confirmation of mouse Kir2.1 potassium channel inhibitors; AID 2032; 41% of 2,300 active; shares compounds with KCNQ2 enhance; Kir2.1-expressing cells, FluxOR thallium flux fluorescence; hits give low values; Tl flux remaining, % of negative control (hits give low values), % at 10 µM;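 active = Primary-screen hit whose thallium flux fell at least 3 control SD below untreated wells in both duplicates, with normal baseline fluorescence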
HEK293 Tl flux = alters thallium flux in parental HEK293 cells, Kir2.1 counter-screen; shares compounds with KCNQ2 enhance; FluxOR thallium flux fluorescence; 0% = unstimulated blank wells; FluxOR signal as % of negative control (100 = no effect), % at 10 µM; 19% of 2,300 active; AID 2105;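 active = dye signal at least 3 control SD above or below untreated wells in both duplicates, raw fluorescence within 3, either direction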;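 also: percent is based on the flux ratio of peak minus minimum fluorescence over baseline F0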
CHO-K1 ctr = parental CHO-K1 activity in KCNQ2 potentiator counter-screen; shares compounds with KCNQ2 enhance; parental CHO-K1 cells, FluxOR thallium flux fluorescence; zero = vehicle mean+3SD, 100% = vehicle-minus-blank window; activity increase over 3SD of controls, % at 10 µM; 43% of 1,200 active; AID 2282;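 active = signal rise of at least 3 SD above the untreated control mean, in both duplicate wells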;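 also: counter screen of KCNQ2 potentiator hits so any rise reflects channel-independent effects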
KCNQ1 pot spec = human KCNQ1 counter-target activity of KCNQ2 potentiators | CHO KCNQ1 stable, FluxOR thallium flux fluorescence; beyond 3SD, as % of vehicle-control signal | 28% of 1,200 active | activation over 3SD threshold, % at 10 µM | shares compounds with KCNQ2 enhance;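 active = fluorescence ratio rise of at least 3 SD of vehicle wells above their mean, in both replicate wells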
KCNQ2 pot confirm = confirmation of rat KCNQ2 potassium channel potentiators; shares compounds with KCNQ2 enhance; CHO-KCNQ2 cells, FluxOR thallium flux fluorescence; potentiation, less the hit threshold, % at 10 µM; 68% of 1,200 active;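 active = fluorescence ratio rising 3 SD or more over the vehicle control mean in both replicates, plus primary screen hit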;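 also: peak minus minimum thallium fluorescence divided by baseline after K/Tl stimulus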
Kir21 spec = selectivity of KCNQ2 potentiators: effect on mouse Kir2.1. activity over 3SD threshold, % at 10 µM. HEK293 Kir2.1, FluxOR thallium flux fluorescence. AID 2345. 2% of 1,200 active. shares compounds with KCNQ2 enhance;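 active = fluorescence ratio rise of at least 3 SD above the vehicle-control mean, seen in both replicates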
KCNQ2 W236L MoA = potentiates the retigabine-insensitive rat KCNQ2 W236L mutant channel; shares compounds with KCNQ2 enhance; CHO KCNQ2-W236L, automated patch clamp current; current increase over 3SD of negative controls (%), hits give high values, % at 25 µM; 10% of 940 active; AID 2558;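 active = current increase at least 3 SD of the untreated controls above them in both duplicate recordings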
Target sequence (O88943 whole entry W236L, looked up): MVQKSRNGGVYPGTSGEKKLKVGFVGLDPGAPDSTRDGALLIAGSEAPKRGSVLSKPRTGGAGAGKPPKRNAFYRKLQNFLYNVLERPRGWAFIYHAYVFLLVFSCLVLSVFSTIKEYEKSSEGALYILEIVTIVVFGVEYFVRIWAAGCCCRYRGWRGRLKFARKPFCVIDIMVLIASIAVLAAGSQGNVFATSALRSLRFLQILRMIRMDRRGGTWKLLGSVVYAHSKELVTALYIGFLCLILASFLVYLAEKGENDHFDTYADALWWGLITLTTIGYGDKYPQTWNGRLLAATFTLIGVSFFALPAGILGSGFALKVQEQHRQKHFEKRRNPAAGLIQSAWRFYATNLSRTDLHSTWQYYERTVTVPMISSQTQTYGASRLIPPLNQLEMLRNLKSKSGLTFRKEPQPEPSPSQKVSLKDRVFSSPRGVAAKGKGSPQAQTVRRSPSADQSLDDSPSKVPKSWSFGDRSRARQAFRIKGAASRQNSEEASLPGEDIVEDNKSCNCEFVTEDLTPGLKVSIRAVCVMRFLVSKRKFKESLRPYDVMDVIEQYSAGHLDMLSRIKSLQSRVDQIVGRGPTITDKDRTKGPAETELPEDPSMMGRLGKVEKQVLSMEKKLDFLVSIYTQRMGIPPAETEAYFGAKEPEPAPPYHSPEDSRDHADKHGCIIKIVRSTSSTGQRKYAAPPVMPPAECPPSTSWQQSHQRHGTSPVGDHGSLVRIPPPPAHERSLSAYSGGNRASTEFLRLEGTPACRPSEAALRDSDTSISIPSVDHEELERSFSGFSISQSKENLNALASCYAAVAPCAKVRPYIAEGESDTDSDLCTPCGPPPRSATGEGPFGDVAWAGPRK
Numbers stand for hits; . = inactive; / = no result given.

SMILES | KCNQ2 enhance | KCNQ2 block | Kir21 conf inh | HEK293 Tl flux | others
CCCCN(CCCC)C(=S)N/N=C/c1c(C)[nH]n(-c2ccccc2)c1=O | 6.7 | . | . | . | CHO-K1 ctr=0.0;KCNQ1 pot spec=.;KCNQ2 pot confirm=.;Kir21 spec=.
O=C(/C=C/c1ccccc1)n1cnnc1SC/C=C/c1ccccc1 | / | . | . | .
CC(C)(C)c1ccc(C(=O)CC(=O)c2cc(Cl)ccc2O)cc1 | . | . | / | /
CCOC(=O)N1CCC(NC(=O)CSCc2cnn(-c3ccccc3)c2-n2cccc2)CC1 | . | . | / | /
COc1ccc(OC)c(C(C)NC(=O)Nc2ccccc2)c1 (configuration not stated) | 9.56 | . | / | / | CHO-K1 ctr=.;KCNQ1 pot spec=.;KCNQ2 pot confirm=32.6;Kir21 spec=.;KCNQ2 W236L MoA=.
Cc1ccc(Cl)c(OCCCCN(C)Cc2ccccc2)c1 | / | . | 20% | .
Cc1ccc(OCC(=O)N2N=C(C(F)(F)F)CC2(O)C(C)(C)C)cc1C (configuration not stated) | / | . | / | /
CC[n+]1c(/C=C/N(C)c2ccccc2)n(-c2ccccc2)c2ccc(-c3nc4ccccc4s3)cc21 | . | -16.2 | . | .
Cc1cc(C)nc(N2N=C(C(C)(C)C)CC2=O)n1 | . | . | / | /
CC(=O)NNc1nc(-c2ccccc2)c2cc(Br)ccc2n1 | / | . | / | /
C=C(C)c1cccc(C(C)(C)NC(=O)Nc2cc(C)ccc2OC)c1 | . | . | / | /
Cc1[nH]n(-c2ccccc2)c(=O)c1N=Nc1nccs1 | 15.5 | . | . | 550.5% | CHO-K1 ctr=.;KCNQ1 pot spec=16.4;KCNQ2 pot confirm=91.0;Kir21 spec=17.9;KCNQ2 W236L MoA=.
COc1ccc(S(=O)(=O)Nc2ccccc2SC)cc1C | / | . | 54.0% | .
COc1ccc(-n2c(-c3ccc(Br)cc3)c[n+]3c2CCc2ccccc2-3)cc1 | / | . | 59.5% | 74.0%
Cc1ccc(C(=O)N2CCN(c3ccccc3)CC2)cc1S(=O)(=O)N1CCCC1 | . | . | . | .
CCCCN(C)CCn1c(=S)[nH]c2ncccc2c1=O | . | . | / | /
CCN=C(NCC)SC1CC(=O)N(c2ccccc2)C1=O (configuration not stated) | / | . | / | /
O=C(CSCc1cnn(-c2ccccc2)c1-n1cccc1)NCc1cccs1 | / | . | . | .
S=c1nc(C2CCCCC2)[nH]c2ccccc12 | / | . | / | /
CSC(=S)N/N=C/c1ccc(Br)cc1 | 7.11 | . | . | 254.5% | CHO-K1 ctr=.;KCNQ1 pot spec=38.7;KCNQ2 pot confirm=.;Kir21 spec=.
Cc1cc(N2CCCC2)nc(-c2ccccc2O)n1 | . | . | / | /
CCCCn1c(N)c(N(CCOC)C(=O)COC(=O)CCOc2ccccc2)c(=O)[nH]c1=O | / | . | . | .
O=C(C[N+]1(CC#Cc2ccccc2)CCCCC1)c1ccccc1 | / | . | / | /
Cc1cccc(Nc2nc(N)nc(CN3CCN(c4ccc(F)cc4)CC3)n2)c1 | 6.9 | . | . | . | CHO-K1 ctr=44;KCNQ1 pot spec=.;KCNQ2 pot confirm=.;Kir21 spec=.;KCNQ2 W236L MoA=.
CCCCNC(=O)c1onc(CSc2cc(C)cc(C)c2)c1C(=O)O | . | . | / | /
SMILES | KCNQ2 enhance | KCNQ2 block | Kir21 conf inh | HEK293 Tl flux | others
Cn1/c(=N\NC(=O)C2CCCCC2)sc2ccccc21 | 9.9 | . | . | . | CHO-K1 ctr=.;KCNQ1 pot spec=.;KCNQ2 pot confirm=0.0;Kir21 spec=.;KCNQ2 W236L MoA=.
Cc1ccc(-c2cc(C(=O)NCCCN3CCOCC3)c3ccccc3n2)cc1 | . | . | / | /
O=C(NCc1ccco1)c1ccc(Cn2c(=O)c3ccccc3n(Cc3cccc(F)c3)c2=O)cc1 | / | . | / | /
O=C(N/N=C\c1cn(-c2ccccc2)nc1-c1ccccc1)c1ccc2c(c1)OCO2 | / | . | / | /
CCC1CCCCN1CCCNC(=O)c1ccc2c(c1)N(Cc1c(F)cccc1Cl)C(=O)CS2 (configuration not stated) | / | . | / | /
Cn1c(SCC(=O)OCc2ccccc2)nnc1-c1ccco1 | / | . | / | /
O=C(NCc1ccc2c(c1)OCO2)C1CCN(S(=O)(=O)c2cccs2)CC1 | . | . | / | /
COc1ccccc1N(Cc1ccccc1)S(=O)(=O)c1cccc(C(=O)Nc2ccccn2)c1 | / | . | / | /
Cc1ccc(C)c(OCC(O)CN2CCC(Cc3ccccc3)CC2)c1 (configuration not stated) | / | . | 49% | .
CC(C)=CC(=O)Nc1c(C)cc(C)cc1Cl | 11 | . | . | . | CHO-K1 ctr=.;KCNQ1 pot spec=.;KCNQ2 pot confirm=28;Kir21 spec=.;KCNQ2 W236L MoA=.
O=C(Nc1ccc(Oc2ccc3ccccc3c2)cc1)c1ccco1 | 11.4 | . | . | . | CHO-K1 ctr=10.0;KCNQ1 pot spec=10.1;KCNQ2 pot confirm=28.0;Kir21 spec=.;KCNQ2 W236L MoA=7.7%
O=C(/C=C\Nc1ccccn1)c1ccccc1 | . | . | / | /
FC(F)(F)c1cccc(OCC2CNC(=S)O2)c1 (configuration not stated) | . | . | / | /
CCOC(=O)c1cnc2c(C)cccc2c1NCCc1ccc(OC)c(OC)c1 | / | . | . | .
Cc1nc(N2CCN(C)CC2)c2c(C)c(C(=O)Nc3ccc(C)c(F)c3)sc2n1 | / | . | 64.5% | .
CCOc1ccc(OCCC(=O)OC(C)C(=O)Nc2ccc(C(C)=O)cc2)cc1 (configuration not stated) | . | . | / | /
COc1ccc(Br)cc1CN(C)CC(O)COc1ccc(Br)cc1 (configuration not stated) | . | -6.3 | 70% | .
CCn1c(CSc2nnc3ccccn23)nc2cc(C(=O)O)ccc21 | . | . | / | /
O=C(Nc1ccc(Cl)cc1)C(c1ccccc1)N(CCO)CCO (configuration not stated) | / | . | / | /
CCN(CC)S(=O)(=O)c1ccc(NS(=O)(=O)c2ccc3oc(=O)[nH]c3c2)cc1 | . | . | / | /
Cc1ccc(N=C2NC(=O)CS2)cc1 | / | . | / | /
Cc1ccc(O)c(C(=O)c2cnc3c(c2)CN(C)C(=O)N3)c1 | . | . | / | /
Nc1cc(C(F)(F)F)cc([N+](=O)[O-])c1N | . | . | / | /
Cc1cc(Cl)c(S(=O)(=O)N2CCCCCC2)cc1OCC(=O)NC1CCCCC1 | 25 | . | . | 130% | CHO-K1 ctr=.;KCNQ1 pot spec=.;KCNQ2 pot confirm=164;Kir21 spec=.;KCNQ2 W236L MoA=.
CC1(C)CN=C(N(C(=O)Nc2ccccc2)c2ccccc2F)S1 | / | . | / | /
SMILES | KCNQ2 enhance | KCNQ2 block | Kir21 conf inh | HEK293 Tl flux | others
CCN(CC(=O)NCc1ccc(Cl)cc1)C(=O)CSc1ccc(Br)cc1 | / | . | / | /
c1ccc(-c2n[nH]c(-c3ccccn3)n2)cc1 | 14 | . | . | . | CHO-K1 ctr=.;KCNQ1 pot spec=.;KCNQ2 pot confirm=48;Kir21 spec=.;KCNQ2 W236L MoA=.
CCCn1c(=NC(=O)c2ccco2)c(C(=O)OCC)cc2c(=O)n3ccccc3nc21 | . | . | / | /
O=C1c2ccccc2C(=O)N1/N=C/c1ccc(O)c(O)c1O | / | . | / | /
Cc1cccc(-n2c(=S)[nH]c3sc4c(c3c2=O)CCc2ccccc2-4)c1 | 5.61 | . | . | 195.5% | CHO-K1 ctr=.;KCNQ1 pot spec=.;KCNQ2 pot confirm=.;Kir21 spec=.;KCNQ2 W236L MoA=.
Cc1c(C(=O)NC(C)C)c(-c2ccccc2)nn1-c1ccccc1 | / | . | / | /
